Reference: PubChem BioAssay (NCATS)
Records with an inconclusive call do not appear. Calls of active or inactive are those of the source. The call rests on the fitted dose curve; in most records, active means well fitted curve in the direction sought with a large enough effect; inconclusive means small, poorly fitted or top-dose-only effect, or another doubt; inactive means no such curve, though single readings can be large; an effect the other way counts as inactive or inconclusive.

Key:
[1] = molecular target: ATP-dependent 6-phosphofructokinase (Trypanosoma brucei brucei) (UniProt O15648); assay: qHTS Assay to Find Inhibitors of T. brucei phosphofructokinase: hit validation (AID 492961); further: on the % scale 0 is the no-effect control and ±100 the full control effect
ATP-dependent 6-phosphofructokinase (Trypanosoma brucei brucei), sequence (O15648 whole entry, looked up): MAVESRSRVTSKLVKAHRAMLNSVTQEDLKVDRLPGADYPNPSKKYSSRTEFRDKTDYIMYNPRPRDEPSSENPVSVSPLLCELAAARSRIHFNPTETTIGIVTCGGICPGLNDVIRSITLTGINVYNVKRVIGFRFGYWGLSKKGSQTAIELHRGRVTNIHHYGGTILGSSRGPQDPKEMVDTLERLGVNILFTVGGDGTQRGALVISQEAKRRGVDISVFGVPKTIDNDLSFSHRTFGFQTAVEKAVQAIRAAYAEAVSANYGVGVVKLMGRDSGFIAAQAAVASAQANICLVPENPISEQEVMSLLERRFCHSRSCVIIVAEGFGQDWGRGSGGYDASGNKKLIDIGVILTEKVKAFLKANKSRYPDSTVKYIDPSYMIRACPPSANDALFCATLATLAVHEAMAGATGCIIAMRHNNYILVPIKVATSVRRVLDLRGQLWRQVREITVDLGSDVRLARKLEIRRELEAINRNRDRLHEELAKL
Method in brief: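 Luminescence from ADP-Glo reports ADP generated as T. brucei PFK (1.25 nM) phosphorylates 0.5 mM fructose-6-phosphate using 0.1 mM ATP. Reactions ran 45 min at room temperature, pH 8.0.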

[2] = qHTS profiling for inhibitors of Plasmodium falciparum proliferation (AID 504749);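 further: 0% = DMSO vehicle and full inhibition = artemisinin control; nearly all actives have a fitted effect of over 60% in size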; details: P. falciparum in erythrocytes, SYBR Green DNA, 72 h, at 28.7 µM (top of the series)
Method in brief: (§1)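 Each compound contacts P. falciparum-infected red blood cells for 72 h at 37 C; lysis buffer (Tris, EDTA, saponin, Triton X, SYBR Green I) is added and fluorescence measured next morning; values normalized to controls.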

3D7 = assay: as above; details: P. falciparum in erythrocytes, SYBR Green DNA, 72 h; series mostly up to 28.7 µM
Method in brief: as §1

7G8 = assay: as above; details: P. falciparum in erythrocytes, SYBR Green DNA, 72 h; series mostly up to 28.7 µM
Method in brief: as §1

AS120 = assay: as above; details: P. falciparum in erythrocytes, SYBR Green DNA, 72 h; series mostly up to 28.7 µM
Method in brief: as §1

ATS189 = assay: as above; details: P. falciparum in erythrocytes, SYBR Green DNA, 72 h; series mostly up to 28.7 µM
Method in brief: as §1

CP185 = assay: as above; details: P. falciparum in erythrocytes, SYBR Green DNA, 72 h; series mostly up to 28.7 µM
Method in brief: as §1

CP191 = assay: as above; details: P. falciparum in erythrocytes, SYBR Green DNA, 72 h; series mostly up to 28.7 µM
Method in brief: as §1

CP192 = assay: as above; details: P. falciparum in erythrocytes, SYBR Green DNA, 72 h; series mostly up to 28.7 µM
Method in brief: as §1

CP194 = assay: as above; details: P. falciparum in erythrocytes, SYBR Green DNA, 72 h; series mostly up to 28.7 µM
Method in brief: as §1

CP201 = assay: as above; details: P. falciparum in erythrocytes, SYBR Green DNA, 72 h; series mostly up to 28.7 µM
Method in brief: as §1

CP203 = assay: as above; details: P. falciparum in erythrocytes, SYBR Green DNA, 72 h; series mostly up to 28.7 µM
Method in brief: as §1

CP237 = assay: as above; details: P. falciparum in erythrocytes, SYBR Green DNA, 72 h; series mostly up to 28.7 µM
Method in brief: as §1

CP238 = assay: as above; details: P. falciparum in erythrocytes, SYBR Green DNA, 72 h; series mostly up to 28.7 µM
Method in brief: as §1

CP247 = assay: as above; details: P. falciparum in erythrocytes, SYBR Green DNA, 72 h; series mostly up to 28.7 µM
Method in brief: as §1

CP286 = assay: as above; details: P. falciparum in erythrocytes, SYBR Green DNA, 72 h; series mostly up to 28.7 µM
Method in brief: as §1

DFO2036 = assay: as above; details: P. falciparum in erythrocytes, SYBR Green DNA, 72 h; series mostly up to 28.7 µM
Method in brief: as §1

DIV30 = assay: as above; details: P. falciparum in erythrocytes, SYBR Green DNA, 72 h; series mostly up to 28.7 µM
Method in brief: as §1

HB3 = assay: as above; details: P. falciparum in erythrocytes, SYBR Green DNA, 72 h; series mostly up to 28.7 µM
Method in brief: as §1

P94_40 = assay: as above; details: P. falciparum in erythrocytes, SYBR Green DNA, 72 h; series mostly up to 28.7 µM
Method in brief: as §1

CC(C)(C)C(=O)OCC(=O)C1CCC2C3CCC4=CC(=O)CCC4(C)C3CCC12C (stereo unspecified)
inactive: Potency [1] | activity, negative = inhibition ([2]; parasite line A) 6.25% | activity, negative = inhibition ([2]; parasite line B) 11.2% | Potency (3D7) | Potency (7G8) | Potency (AS120) | Potency (ATS189) | Potency (CP185) | Potency (CP191) | Potency (CP192) | Potency (CP194) | Potency (CP201) | Potency (CP203) | Potency (CP237) | Potency (CP238) | Potency (CP247) | Potency (CP286) | Potency (DFO2036) | Potency (DIV30) | Potency (HB3) | Potency (P94_40)

COC(c1ccccc1)(c1ccccc1)C(Oc1nc(C)cc(C)n1)C(=O)O (stereo unspecified)
inactive: Potency [1] | activity, negative = inhibition ([2]; parasite line A) 2.94% | activity, negative = inhibition ([2]; parasite line B) 8.39% | Potency (3D7) | Potency (7G8) | Potency (AS120) | Potency (ATS189) | Potency (CP185) | Potency (CP191) | Potency (CP192) | Potency (CP194) | Potency (CP201) | Potency (CP203) | Potency (CP237) | Potency (CP238) | Potency (CP247) | Potency (CP286) | Potency (DFO2036) | Potency (DIV30) | Potency (HB3) | Potency (P94_40)

C=NC(C(=O)NC1C(=O)N2C1SC(C)(C)C2C(=O)O)c1ccccc1 (stereo unspecified)
inactive: Potency [1] | activity, negative = inhibition ([2]; parasite line A) 7.65% | activity, negative = inhibition ([2]; parasite line B) -6.25% | Potency (3D7) | Potency (7G8) | Potency (AS120) | Potency (ATS189) | Potency (CP185) | Potency (CP191) | Potency (CP192) | Potency (CP194) | Potency (CP201) | Potency (CP203) | Potency (CP237) | Potency (CP238) | Potency (CP247) | Potency (CP286) | Potency (DFO2036) | Potency (DIV30) | Potency (HB3) | Potency (P94_40)

O=C1CC[C@H](C(=O)N[C@@H]2C[C@H]2c2ccccc2)N1
inactive: Potency [1] | activity, negative = inhibition ([2]; parasite line A) 10.5% | activity, negative = inhibition ([2]; parasite line B) 18.1% | Potency (3D7) | Potency (7G8) | Potency (AS120) | Potency (ATS189) | Potency (CP185) | Potency (CP191) | Potency (CP192) | Potency (CP194) | Potency (CP201) | Potency (CP203) | Potency (CP237) | Potency (CP238) | Potency (CP247) | Potency (CP286) | Potency (DFO2036) | Potency (DIV30) | Potency (HB3) | Potency (P94_40)

NC(C(=O)O)c1ccc(O)cc1 (stereo unspecified)
inactive: Potency [1] | activity, negative = inhibition ([2]; parasite line A) 3.02% | activity, negative = inhibition ([2]; parasite line B) 9.1% | Potency (3D7) | Potency (7G8) | Potency (AS120) | Potency (ATS189) | Potency (CP185) | Potency (CP191) | Potency (CP192) | Potency (CP194) | Potency (CP201) | Potency (CP203) | Potency (CP237) | Potency (CP238) | Potency (CP247) | Potency (CP286) | Potency (DFO2036) | Potency (DIV30) | Potency (HB3) | Potency (P94_40)

CC(O)C1CCC2C3CCC4CC(O)CCC4(C)C3CCC12C (stereo unspecified)
inactive: Potency [1] | activity, negative = inhibition ([2]; parasite line A) 11.7% | activity, negative = inhibition ([2]; parasite line B) 5.42% | Potency (3D7) | Potency (7G8) | Potency (AS120) | Potency (ATS189) | Potency (CP185) | Potency (CP191) | Potency (CP192) | Potency (CP194) | Potency (CP201) | Potency (CP203) | Potency (CP237) | Potency (CP238) | Potency (CP247) | Potency (CP286) | Potency (DFO2036) | Potency (DIV30) | Potency (HB3) | Potency (P94_40)

CCCCN1CC(O)C(O)C(O)C1CO (stereo unspecified)
inactive: Potency [1] | activity, negative = inhibition ([2]; parasite line A) 0.477% | activity, negative = inhibition ([2]; parasite line B) 1.06% | Potency (3D7) | Potency (7G8) | Potency (AS120) | Potency (ATS189) | Potency (CP185) | Potency (CP191) | Potency (CP192) | Potency (CP194) | Potency (CP201) | Potency (CP203) | Potency (CP237) | Potency (CP238) | Potency (CP247) | Potency (CP286) | Potency (DFO2036) | Potency (DIV30) | Potency (HB3) | Potency (P94_40)

CC[C@@H]1/C=C(\C)C[C@H](C)C[C@H](OC)[C@H]2O[C@@](O)(C(=O)C(=O)N3CCCC[C@H]3C(=O)O[C@H](/C(C)=C/[C@@H]3CC[C@H](Cl)[C@H](OC)C3)[C@H](C)[C@@H](O)CC1=O)[C@H](C)C[C@@H]2OC
inactive: Potency [1] | activity, negative = inhibition ([2]; parasite line A) 10.4% | activity, negative = inhibition ([2]; parasite line B) 3.17% | Potency (3D7) | Potency (7G8) | Potency (AS120) | Potency (ATS189) | Potency (CP185) | Potency (CP191) | Potency (CP192) | Potency (CP194) | Potency (CP201) | Potency (CP203) | Potency (CP237) | Potency (CP238) | Potency (CP247) | Potency (CP286) | Potency (DFO2036) | Potency (DIV30) | Potency (HB3) | Potency (P94_40)

NC[C@@H]1O[C@H](OC2[C@@H](CO)O[C@@H](OC3[C@H](O)[C@H](N)C[C@H](N)[C@H]3OC3O[C@H](CO)[C@@H](O)[C@H](O)[C@@H]3N)[C@H]2O)C(N)[C@H](O)[C@@H]1O (stereo partly specified)
inactive: Potency [1] | activity, negative = inhibition ([2]; parasite line A) 11.9% | activity, negative = inhibition ([2]; parasite line B) 20% | Potency (3D7) | Potency (7G8) | Potency (AS120) | Potency (ATS189) | Potency (CP185) | Potency (CP191) | Potency (CP192) | Potency (CP194) | Potency (CP201) | Potency (CP203) | Potency (CP237) | Potency (CP238) | Potency (CP247) | Potency (CP286) | Potency (DFO2036) | Potency (DIV30) | Potency (HB3) | Potency (P94_40)

COc1cccc(OC)c1C(=O)NC1C(=O)N2C1SC(C)(C)C2C(=O)O (stereo unspecified)
inactive: Potency [1] | activity, negative = inhibition ([2]; parasite line A) 11.2% | activity, negative = inhibition ([2]; parasite line B) -9.69% | Potency (3D7) | Potency (7G8) | Potency (AS120) | Potency (ATS189) | Potency (CP185) | Potency (CP191) | Potency (CP192) | Potency (CP194) | Potency (CP201) | Potency (CP203) | Potency (CP237) | Potency (CP238) | Potency (CP247) | Potency (CP286) | Potency (DFO2036) | Potency (DIV30) | Potency (HB3) | Potency (P94_40)

CC(=O)OCC(=O)[C@@]1(O)CCC2C3CCC4=CC(=O)C=CC4(C)C3C(O)C[C@]21C (stereo partly specified)
inactive: Potency [1] | activity, negative = inhibition ([2]; parasite line A) 8.28% | activity, negative = inhibition ([2]; parasite line B) 10.3% | Potency (3D7) | Potency (7G8) | Potency (AS120) | Potency (ATS189) | Potency (CP185) | Potency (CP191) | Potency (CP192) | Potency (CP194) | Potency (CP201) | Potency (CP203) | Potency (CP237) | Potency (CP238) | Potency (CP247) | Potency (CP286) | Potency (DFO2036) | Potency (DIV30) | Potency (HB3) | Potency (P94_40)
